Assay [1] concerns Plasmodium falciparum Sir2 (PF13_0152, Sir2A). The assay is described as follows: pfSir2 binders on small-molecule microarrays, primary screen, biochemical, small-molecule microarray, 635 nm fluorescence (AID 1098).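 Also: score merges spot fluorescence intensity with its signal-to-noise ratio.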 The note with it: small-molecule microarray binding, fluorescence 635 nm; higher = more signal.
Assay [2] can be described thus: small-molecule microarray binders of probe aDKK1, primary screen, biochemical, biotinylated probe, 635/667 nm fluorescence (AID 1099).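 Also: score merges 667nm spot fluorescence with signal to noise across triplicate slides.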 The following applies: higher = more signal.
A short description of assay [3]: small-molecule microarray binders of probe aCHRDL2, primary screen, biochemical, biotinylated probe, 635/667 nm fluorescence (AID 1100). The following applies: higher = more signal.
Assay [4] is described as follows: splicing luciferase reporter signal modulators, primary screen, spliceosome inhibition project, cell-based, HEK293, splice +/- reporter (AID 1101).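 Also: HEK293 cells carrying a splicing-competent luciferase reporter gene; test concentration not given here.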 The following applies: luminescence, 24 h, higher = more signal, called active from +8 up or from −8 down. (In a reporter assay the amount or activity of a reporter protein is the signal.)
Assay [5] addresses Fibroblast growth factor 10 (Homo sapiens) (UniProt O15520). The assay is described as follows: FGF10 binders on small-molecule microarrays, primary screen, biochemical, small-molecule microarray, 635 nm fluorescence (AID 1102). The following applies: FGF10 binding, fluorescence 635 nm, higher = more signal.
The subject of assay [6] is glycogen synthase kinase-3 (GSK3A per assay name; protocol says GSK3B). The assay is described as follows: GSK3 binders on small-molecule microarrays, primary screen, biochemical, small-molecule microarray, 635 nm fluorescence, GSK3A (AID 1103). Also: the record names both GSK3A and GSK3B. The following applies: small-molecule microarray binding, fluorescence 635 nm; higher = more signal.
Assay [7] concerns the target Epidermal growth factor receptor (Homo sapiens) (UniProt P00533). As to the kind of experiment: EGFR binders on small-molecule microarrays, primary screen, biochemical, small-molecule microarray, 635 nm fluorescence (AID 1104).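 Also: score merges 667 nm emission intensity with spot signal to noise over triplicate slides.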 The note with it: EGFR binding, higher = more signal.
Assay [8] has as its target Follistatin-related protein 3 (Homo sapiens) (UniProt O95633). The assay is described as follows: FSTL3 binders on small-molecule microarrays, primary screen, biochemical, small-molecule microarray, 635 nm fluorescence (AID 1105).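 Also: score merges emission near 667 nm and signal to noise per printed spot across three slides.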 The note with it: FSTL3 binding, higher = more signal.
Assay [9] deals with Dickkopf-related protein 1 (Homo sapiens) (UniProt O94907). The assay is described as follows: DKK1 binders on small-molecule microarrays, primary screen, biochemical, small-molecule microarray, 635 nm fluorescence scan (AID 1106).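 Also: score merges emission near 667 nm with signal to noise over three replicate slides.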 The note with it: DKK1 binding, higher = more signal.
The test system of assay [10] is Inhibin beta A chain (activin A). As to the kind of experiment: INHBA (activin A) binders on microarrays, primary screen, biochemical, small-molecule microarray, 635 nm fluorescence scan (AID 1107).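 Also: mouse activin A protein probed at 4.33 µg/mL on printed slides; score merges bound-protein fluorescence near 667 nm with spot signal-to-noise.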 The following applies: small-molecule microarray binding, higher = more signal.
Assay [11] has as its system Human papillomavirus type 1a protein E7 (residues 44-93). The assay is described as follows: HPV1a E7 fragment binders on microarrays, primary screen, biochemical, small-molecule microarray, residues 44-93, 635 nm fluorescence (AID 1108).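 Also: E7 fragment applied at 1 µg/mL in TBST for 1 h at 4 C; score combines spot fluorescence with its signal to noise ratio.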 The following applies: small-molecule microarray binding, fluorescence 635 nm; higher = more signal.
A short description of assay [12]: modulators of HCV replicon luciferase signal, primary screen, HCV replication inhibitor project, Huh7 cells, luciferase reporter (AID 1109).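 Also: huh7 hepatoma cells harbouring a luciferase neomycin HCV replicon reporter; luciferase luminescence as measure of HCV replicon replication; test concentration not given here.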 The following applies: 48 h, higher = more signal. On the technique in general: Replicon systems follow genome replication, usually without infectious particles.
Assay [13] has as its target Left-right determination factor 2 (Homo sapiens) (UniProt O00292). As to the kind of experiment: LEFTY2 binders on small-molecule microarrays, primary screen, biochemical, small-molecule microarray, 635 nm fluorescence scan (AID 1110). The following applies: LEFTY2 binding, higher = more signal.
Assay [14] concerns the target Calmodulin-1 (Homo sapiens) (UniProt P0DP23). The assay is described as follows: CALM1 binders on microarrays, EGTA buffer, profiling panel, biochemical, small-molecule microarray, Cy5-labelled CALM1 (AID 1111).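 Also: labelled calmodulin applied in Tris saline Tween buffer holding calcium plus EGTA and DTT.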 The following applies: Cy5-CALM1 binding fluorescence, higher = more signal.
The target is the same in assay [15]. The assay is described as follows: calcium-bound CALM1 binders on microarrays, profiling panel, artefact control for SMM control-protein annotation, biochemical, small-molecule microarray, Cy5-labelled CALM1, plus calcium (AID 1112).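 Also: score merges spot fluorescence with signal to noise from triplicate slides.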 The note with it: Cy5-CALM1 binding fluorescence, higher = more signal.
A short description of assay [16]: small-molecule microarray binders of probe aWnt5a, primary screen, biochemical, biotinylated probe, 635/667 nm fluorescence (AID 1113).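 Also: score merges 667 nm fluorescence intensity with signal-to-noise per printed feature.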 The note with it: higher = more signal.
Assay [17] is described as follows: small-molecule microarray binders of probe aShh, primary screen, biochemical, biotinylated probe, 635/667 nm fluorescence (AID 1114).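 Also: probe is biotin-labelled aShh protein from a stem cell growth factor screen; measures binding of labelled protein to compounds printed on the slide; score merges feature fluorescence at 667 nm with signal-to-noise.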 The following applies: higher = more signal.
A short description of assay [18]: small-molecule microarray binders of probe aNog, primary screen, biochemical, biotinylated probe, 635/667 nm fluorescence (AID 1115).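 Also: probe is biotinylated aNog protein used at 0.15 µg/mL for 1 h at 4 C; z-score combines 667 nm fluorescence of each spot with its signal to noise.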 The following applies: higher = more signal.
Assay [19] addresses Torsin-1A-interacting protein 1 (Homo sapiens) (UniProt Q5JTV8). As to the kind of experiment: LAP1 binders from COS7 cell lysate, primary screen, small-molecule microarray, 635/667 nm fluorescence (AID 1116). The following applies: COS7-hLAP1 lysate binding, 635 nm fluorescence, higher = more signal.
The target in assay [20] is Alpha-bungarotoxin (Bungarus multicinctus) (UniProt P60615). The assay is described as follows: alpha-bungarotoxin binders on microarray, profiling panel, artefact control for SMM control protein annotation, biochemical, small-molecule microarray, Alexa647 label, 635/667 nm fluorescence (AID 1117). The note with it: alpha-BTX-A647 binding fluorescence, higher = more signal.

Activity calls are given as the source filed them.

Sequence of Left-right determination factor 2 (Homo sapiens) (O00292 whole entry, looked up): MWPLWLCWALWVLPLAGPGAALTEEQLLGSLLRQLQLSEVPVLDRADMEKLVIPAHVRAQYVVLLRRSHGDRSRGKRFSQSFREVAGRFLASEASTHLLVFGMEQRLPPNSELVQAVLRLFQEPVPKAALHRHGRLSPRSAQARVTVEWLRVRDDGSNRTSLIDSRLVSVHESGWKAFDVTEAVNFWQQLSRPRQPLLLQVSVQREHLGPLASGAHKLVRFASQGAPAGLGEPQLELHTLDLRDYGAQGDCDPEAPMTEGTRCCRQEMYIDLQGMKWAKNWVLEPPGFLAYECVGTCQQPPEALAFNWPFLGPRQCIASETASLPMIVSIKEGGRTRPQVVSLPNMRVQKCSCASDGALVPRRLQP
Sequence of Follistatin-related protein 3 (Homo sapiens) (O95633 whole entry, looked up): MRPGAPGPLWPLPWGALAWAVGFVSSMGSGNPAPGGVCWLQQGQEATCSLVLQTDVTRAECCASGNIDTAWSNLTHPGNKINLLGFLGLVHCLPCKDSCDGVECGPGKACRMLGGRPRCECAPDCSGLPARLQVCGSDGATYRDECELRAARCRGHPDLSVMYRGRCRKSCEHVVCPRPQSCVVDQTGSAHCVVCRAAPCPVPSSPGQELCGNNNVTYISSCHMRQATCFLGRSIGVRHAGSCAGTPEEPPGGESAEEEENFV
Sequence of Epidermal growth factor receptor (Homo sapiens) (P00533 whole entry, looked up): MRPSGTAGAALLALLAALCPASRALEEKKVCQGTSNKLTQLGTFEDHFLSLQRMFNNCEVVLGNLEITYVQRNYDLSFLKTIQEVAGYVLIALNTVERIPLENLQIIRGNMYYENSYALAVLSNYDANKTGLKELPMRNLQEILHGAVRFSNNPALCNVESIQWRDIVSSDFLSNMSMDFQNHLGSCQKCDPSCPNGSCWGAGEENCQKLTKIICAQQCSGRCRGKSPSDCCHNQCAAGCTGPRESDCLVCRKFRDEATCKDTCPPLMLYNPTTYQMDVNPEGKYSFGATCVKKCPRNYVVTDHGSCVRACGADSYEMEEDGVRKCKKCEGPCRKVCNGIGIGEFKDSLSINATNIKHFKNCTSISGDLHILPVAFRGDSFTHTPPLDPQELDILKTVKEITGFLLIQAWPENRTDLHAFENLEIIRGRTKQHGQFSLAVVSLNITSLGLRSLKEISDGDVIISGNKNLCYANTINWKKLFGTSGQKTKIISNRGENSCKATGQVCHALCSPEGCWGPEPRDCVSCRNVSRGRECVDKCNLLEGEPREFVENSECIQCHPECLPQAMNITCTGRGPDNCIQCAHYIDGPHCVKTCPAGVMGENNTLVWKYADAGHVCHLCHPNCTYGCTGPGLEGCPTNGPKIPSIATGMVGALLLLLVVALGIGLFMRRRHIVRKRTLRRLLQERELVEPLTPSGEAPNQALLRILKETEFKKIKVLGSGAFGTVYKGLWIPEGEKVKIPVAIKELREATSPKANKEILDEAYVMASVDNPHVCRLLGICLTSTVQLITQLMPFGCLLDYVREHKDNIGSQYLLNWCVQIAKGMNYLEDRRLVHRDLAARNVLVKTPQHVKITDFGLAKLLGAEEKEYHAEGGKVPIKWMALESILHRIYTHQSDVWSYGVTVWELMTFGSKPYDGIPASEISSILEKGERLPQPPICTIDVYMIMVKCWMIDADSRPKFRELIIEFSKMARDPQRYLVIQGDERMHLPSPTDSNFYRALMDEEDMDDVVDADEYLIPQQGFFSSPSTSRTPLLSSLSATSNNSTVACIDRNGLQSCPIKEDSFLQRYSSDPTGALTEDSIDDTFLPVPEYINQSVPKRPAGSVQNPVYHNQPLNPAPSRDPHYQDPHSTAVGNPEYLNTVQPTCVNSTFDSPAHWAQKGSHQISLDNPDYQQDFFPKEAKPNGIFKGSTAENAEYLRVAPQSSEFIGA
Sequence of Torsin-1A-interacting protein 1 (Homo sapiens) (Q5JTV8 whole entry, looked up): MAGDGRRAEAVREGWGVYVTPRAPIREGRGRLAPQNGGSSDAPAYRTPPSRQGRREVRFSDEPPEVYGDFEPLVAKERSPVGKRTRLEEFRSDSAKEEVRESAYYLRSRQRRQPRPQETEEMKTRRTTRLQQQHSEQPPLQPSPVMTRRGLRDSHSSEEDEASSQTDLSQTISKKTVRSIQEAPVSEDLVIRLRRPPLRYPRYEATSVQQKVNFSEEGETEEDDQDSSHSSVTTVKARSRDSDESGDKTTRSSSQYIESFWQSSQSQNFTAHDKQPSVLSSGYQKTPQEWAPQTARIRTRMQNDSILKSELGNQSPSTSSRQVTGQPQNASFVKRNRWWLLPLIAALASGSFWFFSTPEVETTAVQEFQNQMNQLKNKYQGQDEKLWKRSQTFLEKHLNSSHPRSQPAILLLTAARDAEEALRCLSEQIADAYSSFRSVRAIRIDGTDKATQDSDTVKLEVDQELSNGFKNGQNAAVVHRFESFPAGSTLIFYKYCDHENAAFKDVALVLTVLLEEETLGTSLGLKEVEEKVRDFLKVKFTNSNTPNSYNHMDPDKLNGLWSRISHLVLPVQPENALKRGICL
Sequence of Fibroblast growth factor 10 (Homo sapiens) (O15520 whole entry, looked up): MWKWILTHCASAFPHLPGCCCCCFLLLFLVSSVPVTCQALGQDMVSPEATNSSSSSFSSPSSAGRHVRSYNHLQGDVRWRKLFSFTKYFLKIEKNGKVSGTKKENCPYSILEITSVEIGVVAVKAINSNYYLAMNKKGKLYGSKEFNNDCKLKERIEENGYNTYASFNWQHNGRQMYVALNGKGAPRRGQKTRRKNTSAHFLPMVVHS
Sequence of Alpha-bungarotoxin (Bungarus multicinctus) (P60615 whole entry, looked up): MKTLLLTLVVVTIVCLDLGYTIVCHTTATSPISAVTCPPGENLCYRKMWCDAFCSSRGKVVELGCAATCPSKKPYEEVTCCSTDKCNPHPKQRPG
Sequence of Dickkopf-related protein 1 (Homo sapiens) (O94907 whole entry, looked up): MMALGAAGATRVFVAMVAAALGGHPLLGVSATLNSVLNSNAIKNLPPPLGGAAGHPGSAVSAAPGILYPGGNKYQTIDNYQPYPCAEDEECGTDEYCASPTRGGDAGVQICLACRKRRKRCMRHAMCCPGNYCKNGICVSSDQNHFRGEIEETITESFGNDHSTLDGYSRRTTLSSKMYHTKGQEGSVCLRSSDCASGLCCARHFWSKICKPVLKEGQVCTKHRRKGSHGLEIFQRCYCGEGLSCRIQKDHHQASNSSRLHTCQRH

Take `[N-]=[N+]=NCc1ccccc1[C@H]1OC(c2ccc(OCCCO)cc2)=N[C@@]1(Cc1ccccc1N=[N+]=[N-])C(=O)O`: the composite z-score is 1.07 in assay [1]; 1.08 in assay [2]; 0.904 in assay [3]; 0.716 in assay [5]; 1.03 in [6]; -0.0317 in assay [7]. For the same molecule, the composite z-score in assay [8] is 0.783; in assay [9], -0.107; in assay [10], 0.987; in assay [11], 1.41; in [13], -0.0361; in [14], 1.82. Further, the composite z-score in assay [15] was 0.83; in assay [16] it was -0.0161; in assay [17], 0.385; in assay [18] it was 0.19; in assay [19], 0.765; in [20], 1.98. In addition, the results for the z-score in assay [4] and in [12] were 0.258 (inactive) and -0.304, respectively.

On to `CCCCC(=C=CC[C@@H](O)c1ccc(OCCO)cc1)CCO`, for which the composite z-score in assay [1] is 0.413; in [2], -0.0198; in assay [3], -0.305; in [5] it was 0.701; in assay [6] it was -0.246; in assay [7] it was -0.899. Also, the composite z-score in [8] is -0.281; in assay [9], -0.549; in [10], 1.09; in [11] it was -0.919; in assay [13], -0.488; in assay [14], -0.45. For the same molecule, the composite z-score in assay [15] was 0.0486; in assay [16], -0.101; in assay [17], -0.154; in assay [18], -0.314; in assay [19], 0.764; in assay [20], 0.657. In addition, the z-score in assay [4] is -0.755 (inactive); in assay [12], -0.96.

Regarding `COc1ccc([Si](C)(C)[C@@H]2[C@@H](CC(=O)N3Cc4ccccc4C[C@H]3CO)O[C@]3(C(=O)N(Cc4ccc(I)cc4)c4ccccc43)[C@H]2C)cc1`, the composite z-score in assay [1] is 0.458; in assay [2], -0.128; in assay [3] it was -0.357; in assay [5] it was 1.12; in [6], 0.66; in [7], 1.22. For the same molecule, the composite z-score in assay [8] was 1.36; in [9], 1.45; in assay [10], 1.52; in assay [11] it was 1.3; in assay [13] it was 0.878; in assay [14] it was 0.186. Further, the composite z-score in [15] is 0.426; in assay [16], -0.0472; in assay [17], -0.304; in assay [18], -0.503; in assay [19], 0.224; in assay [20], 0.308. The z-score in assay [4] is -1.36 (inactive); in assay [12], -3.76.

Consider `CCCNC(=O)[C@@]1(Sc2ccc(C)cc2)CC(=O)N(Cc2cc(C(F)(F)F)cc(C(F)(F)F)c2)[C@@H]1c1ccc(CO)cc1`, for which the composite z-score in assay [1] was -0.441; in assay [2], -0.09; in assay [3], 0.738; in [5] it was 0.0468; in assay [6], -0.365; in [7], -0.738. For the same molecule, the composite z-score in assay [8] was -0.888; in assay [9], -1.2; in [10], 0.108; in assay [11], 0.156; in assay [13], -0.272; in [14], -0.159. For the same molecule, the composite z-score in assay [15] is 0.441; in assay [16], -0.0944; in assay [17] it was -0.291; in [18], -0.164; in assay [19] it was 0.443; in [20], 0.0468. For the same molecule, the values for the z-score in [4] and in assay [12] were -1.58 (inactive) and -1.83, respectively.

For `CN1C(=O)C2C=CC(C(O)c3cccs3)N(N(c3ccccc3)c3ccccc3)C2C1=O` (stereo not given), the composite z-score in [1] is 0.82; in assay [2] it was 0.0508; in [3] it was 0.66; in [5], 0.347; in assay [6], 0.347; in assay [7], -0.665. In addition, the composite z-score is 0.602 in assay [8]; -0.351 in assay [9]; 1.27 in assay [10]; 1.28 in assay [11]; -0.632 in [13]; 1.07 in [14]. Also, the composite z-score in assay [15] was 0.831; in [16] it was 0.143; in assay [17] it was 0.131; in assay [18], -0.267; in assay [19], 0.713; in assay [20] it was 1.79. The z-score in [4] was 2.04 (inactive); in assay [12] it was 0.053.

Take `CCCN1C(=O)[C@@]2(c3ccc([N+](=O)[O-])cc3)CC(=O)N(C3CCCCC3)[C@@H]2c2ccc(CO)cc21`: the composite z-score in assay [1] is 0.219; in assay [2], 0.27; in [3], -0.12; in assay [5] it was 0.453; in [6], 0.478; in assay [7], 0.121. In addition, the composite z-score was 0.41 in [8]; 1.2 in [9]; 0.898 in assay [10]; 0.202 in [11]; 0.445 in assay [13]; -0.0766 in assay [14]. The composite z-score in assay [15] is -0.567; in [16], -0.18; in assay [17], -0.225; in [18], -0.0165; in assay [19] it was -0.349; in [20], -0.171. Besides, the z-score in assay [4] is -0.237 (inactive); in [12], -0.136.

Values taken from PubChem BioAssay.
